Results: PubChem BioAssay (NCATS)
Values joined by “and” are separate entries in the source; they are usually repeats but may differ in a detail not shown here. Equal entries are not always repeated. Results filed as inconclusive are left out. For some assays here: Measured potencies and affinities stand elsewhere. Active and inactive are the calls of the source.

How the values were obtained:
[1] = Ebola virus entry assay, blue channel fluorescence
[2] = Ebola virus entry assay, green fluorescence channel
[3] = Ebola virus entry assay, ratio channel readout
[4] = Ebola virus entry assay, blue channel fluorescence; remark: listed apart in the source
[5] = qHTS Assay for Identifying Gametocytocidal Compounds (AID 743244; active = well fitted curve in the direction sought with a large enough effect; an effect the other way counts as inactive or inconclusive;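 also: % is scaled to controls: 0 for no effect and ±100 for the full control effect; actives lower the fluorescent signal which means gametocytes are killed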); settings: P. falciparum 3D7 stage III-V gametocytes, alamarBlue, 72 h; max response: hits give low values
Method in brief: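 Fluorescence at Ex 525/Em 598 nm, recorded 24 h after alamarBlue addition, reports residual metabolic activity of 3D7 gametocytes (stages III–V) following 72 h compound exposure at 37 °C, 5% CO2.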

[6] = qHTS assay for cell viability of HEK293 cells (AID 743288; active = well fitted curve in the direction sought with a large enough effect; an effect the other way counts as inactive or inconclusive; also: % is scaled to controls: 0 for no effect and ±100 for the full control effect; nearly all actives have a fitted effect of over 50% in size); settings: ATP luminescence (CellTiter-Glo), 18 h, hits give low values
Method in brief: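 HEK293, 18 h, 37 C, ATP luminescence. Cells at 2,000/well were allowed at least 5 h to settle before dosing; CellTiter-Glo developed 30 min at RT.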

[7] = qHTS assay for cell viability of the p53RE-bla HCT-116 cell line (AID 743292; active = well fitted curve in the direction sought with a large enough effect; an effect the other way counts as inactive or inconclusive; also: % is scaled to controls: 0 for no effect and ±100 for the full control effect; nearly all actives have a fitted effect of over 55% in size); settings: p53RE-bla HCT-116 viability, ATP luminescence, 16 h; series mostly up to 95 µM
Method in brief: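 In this qHTS counter-screen, metabolically competent p53RE-bla HCT-116 cells were counted via their ATP content. Compounds were applied for 16 h at 37 C and luciferase-coupled luminescence was measured.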

C#CCC(Cc1cnc2nc(N)nc(N)c2n1)c1ccc(C(=O)N[C@@H](CCC(=O)O)C(=O)O)cc1 (stereo partly specified)
inactive: outcome [1] | outcome [2] | outcome [3] | outcome [4]

C=CC(N)CCC(=O)O (stereo unspecified)
inactive: outcome [1] | outcome [2] | outcome [3] | outcome [4]

CN[C@@H]1[C@H](O[C@H]2[C@H](O[C@H]3[C@H](O)[C@@H](O)[C@H](N=C(N)N)[C@@H](O)[C@@H]3N=C(N)N)O[C@@H](C)[C@]2(O)C=O)O[C@@H](CO)[C@H](O)[C@H]1O
inactive: outcome [1] | outcome [2] | outcome [3] | outcome [4]

O=C1Nc2ccc(Cl)cc2C(c2ccccc2Cl)=NC1O (stereo unspecified)
inactive: outcome [1] | outcome [2] | outcome [3] | outcome [4]

C[C@@H]1[C@H](O)[C@@H](C)/C=C/C=C\C=C\C=C\C=C\C=C\C=C\[C@H](O[C@@H]2O[C@H](C)[C@@H](O)[C@H](N)[C@@H]2O)C[C@@H]2O[C@](O)(C[C@@H](O)C[C@@H](O)[C@H](O)CC[C@@H](O)C[C@@H](O)CC(=O)O[C@H]1C)C[C@H](O)[C@H]2C(=O)O (stereo in doubt)
inactive: outcome [1] | outcome [2] | outcome [3] | outcome [4]

OCC(S)CS (stereo unspecified)
inactive: outcome [1] | outcome [2] | outcome [3] | outcome [4]

Nc1nc(NC2CC2)c2ncn([C@@H]3C=C[C@@H](CO)C3)c2n1
inactive: outcome [1] | outcome [2] | outcome [3] | outcome [4]

CN[C@@H](C)Cc1ccccc1
inactive: max response [5] 5.78% | outcome [1] | outcome [2] | outcome [3] | outcome [4]

CC[C@H](C)C(=O)O[C@H]1C[C@H](O)C=C2C=C[C@H](C)[C@H](CC[C@@H](O)C[C@@H](O)CC(=O)O)[C@H]21
inactive: outcome [1] | outcome [2] | outcome [3] | outcome [4]

Cc1nnc(C(C)C)n1C1C[C@H]2CC[C@@H](C1)N2CC[C@H](NC(=O)C1CCC(F)(F)CC1)c1ccccc1 (stereo partly specified)
inactive: outcome [1] | outcome [2] | outcome [3] | outcome [4]

C=C1[C@H](CO)[C@@H](O)C[C@@H]1n1cnc2c(=O)[nH]c(N)nc21
inactive: outcome [1] | outcome [2] | outcome [3] | outcome [4]

CCC(=O)NCCC1CCc2ccc3c(c21)CCO3 (stereo unspecified)
inactive: outcome [1] | outcome [2] | outcome [3] | outcome [4]

COC(=O)C(c1ccccc1)C1CCCCN1 (stereo unspecified)
inactive: max response [5] -2.03% | max response [6] -2.58% and -3.35% | Potency [7] | outcome [1] | outcome [2] | outcome [3] | outcome [4]

CC(=O)NCCCS(=O)(=O)O
inactive: outcome [1] | outcome [2] | outcome [3] | outcome [4]

CO/N=C(\C(=O)N[C@@H]1C(=O)N2C(C(=O)O)=CCS[C@H]12)c1csc(N)n1
inactive: outcome [1] | outcome [2] | outcome [3] | outcome [4]

Cc1nnc2n1-c1ccc(Cl)cc1C(c1ccccc1Cl)=NC2
inactive: max response [5] -0.695% | outcome [1] | outcome [2] | outcome [3] | outcome [4]

Cc1c(N)nc([C@H](CC(N)=O)NC[C@H](N)C(N)=O)nc1C(=O)N[C@H](C(=O)N[C@H](C)[C@@H](O)[C@H](C)C(=O)N[C@H](C(=O)NCCc1nc(-c2nc(C(=O)NCCCCN=C(N)N)cs2)cs1)[C@@H](C)O)[C@@H](O[C@@H]1O[C@@H](CO)[C@@H](O)[C@H](O)[C@@H]1O[C@H]1O[C@H](CO)[C@@H](O)[C@H](OC(N)=O)[C@@H]1O)c1cnc[nH]1
inactive: outcome [1] | outcome [2] | outcome [3] | outcome [4]

Cc1nnc2n1-c1ccc(Cl)cc1C(c1ccccc1)=NC2
inactive: outcome [1] | outcome [2] | outcome [3] | outcome [4]

NC(=O)[C@@H]1CCCN1C(=O)[C@H](Cc1cnc[nH]1)NC(=O)[C@@H]1CCC(=O)N1
inactive: outcome [1] | outcome [2] | outcome [3] | outcome [4]

COc1cc(Br)c(C[N+]2(CCOCCC3CCC4CC3C4(C)C)CCOCC2)cc1OC (stereo unspecified)
inactive: outcome [1] | outcome [2] | outcome [3] | outcome [4]

O=P(O)(O)C(Sc1ccc(Cl)cc1)P(=O)(O)O
inactive: outcome [1] | outcome [2] | outcome [3] | outcome [4]

N#Cc1ccc(C(c2ccc(C#N)cc2)n2cncn2)cc1
inactive: outcome [1] | outcome [2] | outcome [3] | outcome [4]

CC(C)[C@H](N)C(=O)OCC(CO)OCn1cnc2c(=O)[nH]c(N)nc21 (stereo partly specified)
inactive: outcome [1] | outcome [2] | outcome [3] | outcome [4]

C=C1C(=C/C=C2\CCC[C@]3(C)[C@@H]([C@H](C)CCCC(C)(C)O)CC[C@@H]23)C[C@@H](O)C[C@@H]1O
inactive: outcome [1] | outcome [2] | outcome [3] | outcome [4]
